# PMC4336329 (PLoS ONE, 2015)
# Among all 310,000 compounds or so, about 14,000 (4.5%) showed an effect of 50% or more. The effect is printed as a negative number. Shown is part of a subset that was picked to be rich in strong results.
# Target: human ether-à-go-go-related gene (hERG) potassium channel (human, UniProt Q12809)
# Experiment: primary screen, population patch clamp on CHO cells stably expressing hERG; higher = less effect of the substance
# 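Note: peak tail current of the secondary pulse compared with the same well before compound.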
# human ether-à-go-go-related gene (hERG) potassium channel, sequence (Q12809 whole entry, looked up): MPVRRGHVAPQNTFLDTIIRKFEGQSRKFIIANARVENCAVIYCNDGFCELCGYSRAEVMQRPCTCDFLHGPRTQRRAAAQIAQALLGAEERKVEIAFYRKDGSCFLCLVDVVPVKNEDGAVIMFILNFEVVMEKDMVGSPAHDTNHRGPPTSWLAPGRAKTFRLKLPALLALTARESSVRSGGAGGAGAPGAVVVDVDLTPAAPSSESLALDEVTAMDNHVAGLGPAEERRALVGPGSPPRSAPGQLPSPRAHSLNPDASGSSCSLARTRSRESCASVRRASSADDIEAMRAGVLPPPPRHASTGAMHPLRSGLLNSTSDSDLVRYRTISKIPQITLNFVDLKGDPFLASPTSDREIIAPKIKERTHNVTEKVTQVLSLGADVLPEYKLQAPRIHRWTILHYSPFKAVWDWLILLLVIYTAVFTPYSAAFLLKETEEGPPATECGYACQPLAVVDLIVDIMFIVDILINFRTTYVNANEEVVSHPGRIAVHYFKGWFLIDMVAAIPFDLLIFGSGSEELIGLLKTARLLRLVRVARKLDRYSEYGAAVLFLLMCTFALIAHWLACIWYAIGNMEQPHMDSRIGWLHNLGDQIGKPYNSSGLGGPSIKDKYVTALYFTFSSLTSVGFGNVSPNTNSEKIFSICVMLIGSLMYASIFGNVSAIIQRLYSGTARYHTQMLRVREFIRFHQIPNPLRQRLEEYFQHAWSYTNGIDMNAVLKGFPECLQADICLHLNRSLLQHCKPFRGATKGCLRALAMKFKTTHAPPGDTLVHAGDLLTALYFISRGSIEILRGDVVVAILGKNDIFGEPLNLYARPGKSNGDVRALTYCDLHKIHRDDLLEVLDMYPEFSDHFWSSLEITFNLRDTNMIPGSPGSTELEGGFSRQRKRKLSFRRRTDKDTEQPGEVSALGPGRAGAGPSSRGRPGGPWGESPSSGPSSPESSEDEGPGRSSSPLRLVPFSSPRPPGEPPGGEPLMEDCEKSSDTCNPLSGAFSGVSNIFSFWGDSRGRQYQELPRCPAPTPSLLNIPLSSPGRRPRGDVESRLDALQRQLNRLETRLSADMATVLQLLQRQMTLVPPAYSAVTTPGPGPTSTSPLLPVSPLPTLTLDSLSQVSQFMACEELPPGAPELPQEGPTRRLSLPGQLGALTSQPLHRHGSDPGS
row,Compound,"hERG current change (%, negative = inhibition) at 10uM"
1,CN(C)c1ccc(CN(C(=O)COc2ccc(F)cc2)C2CCS(=O)(=O)C2)cc1 (stereo not shown),-16.6%
2,CN(Cc1nccs1)C(=O)c1ccc(OC2CCN(CCc3ccccc3)CC2)cc1,-58.9%
3,O=C(C1CCCN(S(=O)(=O)c2ccccc2)C1)N1CCCCC1 (stereo not shown),7.94%
4,Cc1c(NC(=S)NC(=O)c2ccccc2Cl)c(=O)n(-c2ccccc2)n1C,33.4%
5,CCOC(=O)C1(CCOc2ccccc2)CCN(Cc2cccc(OC)c2O)CC1,-70.5%
6,Cc1ccc(NC(=O)c2ccc(OC(F)F)cc2)cc1S(=O)(=O)N(C)C,-10.4%
7,O=C(NCc1ccccn1)c1cc(-c2ccccc2)nc2ccccc12,-25.2%
8,CCOC(=O)C1CCN(C(=O)Cn2cnc3sc(C)c(S(=O)(=O)N4CCC(C)CC4)c3c2=O)CC1,-67.9%
9,COc1ccccc1C(CNC(=O)c1ccco1)N1CCCC1 (stereo not shown),1.23%
10,CCOc1cnn(-c2cc(Oc3ccc(C)cc3)ncn2)c(=O)c1Cl,-12.4%
11,N=c1c(C(=O)NCC2CCCO2)cc2c(=O)n3ccccc3nc2n1Cc1ccc(F)cc1 (stereo not shown),-80%
12,CC1(C(=O)CSc2nc3ccccc3[nH]2)CCC(=O)O1 (stereo not shown),-70.8%
13,O=S(=O)(Nc1cccnc1)c1ccc(F)cc1,16.6%
14,O=C(NCC1CC1)c1onc(CSc2nc3ccccc3[nH]2)c1C(=O)NCC1CC1,-69.8%
15,COc1ccc(C)cc1S(=O)(=O)N(CC(=O)N1CCCC1)c1ccccc1,-37.9%
16,COc1ccc(/C=C(\NC(=O)c2ccc(Cl)cc2)C(=O)NCCCn2ccnc2)cc1OC,13.9%
17,COc1ccc(C(CCN2CCCCC2)c2c(OC)cc(OC)c3c(-c4ccccc4)cc(=O)oc23)cc1 (stereo not shown),-55.1%
18,Cc1ccc2c(c1)nnn2C1CCN(C(=O)Nc2ccccc2C)CC1,-22.6%
19,CCOc1ccccc1NC(=O)c1ccc(S(=O)(=O)N2CCOCC2)cc1,-2.46%
20,C#CCOCCOCCOCCNc1nc(N2CCN(C(=O)Cn3cc(CCC[NH+]=C(N)N)nn3)CC2)nc(N2CCN(C(=O)[C@H](CCCC[NH3+])n3cc(CCCC)nn3)CC2)n1.[Cl-],7.39%
21,c1coc(-c2nc3ccccc3nc2-c2ccco2)c1,-4.79%
22,O=C(CCN1CCN(c2ccccc2)CC1)N/N=C/c1ccccc1O,-16%

row,Compound,"hERG current change (%, negative = inhibition) at 10uM"
1,Cc1ccc(CNC(=O)NC23CC4CC(CC(C4)C2)C3)cc1,7.24%
2,COc1ccccc1NC(=O)C1CCN(S(=O)(=O)c2cccs2)CC1,-7.13%
3,Cc1ccc(S(=O)(=O)N2CCCC(C(=O)N3CCN(c4ccccc4)CC3)C2)cc1 (stereo not shown),-46.5%
4,COc1ccc(NC(=O)c2sc3ncn(CC(=O)N4CCN(c5ccccn5)CC4)c(=O)c3c2C)c(OC)c1,19.5%
5,Cc1cccc(-n2nc3c([n+]2[O-])CCc2nonc2-3)c1C,11.4%
6,CC1CCN(CCCCOc2ccccc2Br)CC1,-48.9%
7,Cc1nc2cc(NC(=O)Nc3ccc(Br)cc3)ccc2o1,9.81%
8,COC(=O)NNC(=O)C1CCC(C)CC1 (stereo not shown),-27.2%
9,Cc1ccc(NC(=O)CCN2CCC(Cc3ccccc3)CC2)cc1,-75.1%
10,Cc1ccnc(NC(=O)CCC(=O)N(CC(=O)NC(C)(C)C)C2CCCC2)c1,1%
11,CCC(C)(C)c1ccc(OCCCC[n+]2cccc(C)c2C)c(C(C)(C)CC)c1.[Br-],-75.8%
12,O=C(NC12CC3CC(CC(C3)C1)C2)c1ccccc1,6.99%
13,O.O=C(OCC1OC2C(Oc3nc(=O)ccn32)C1O)c1ccccc1 (stereo not shown),-0.213%
14,CCN(CC)CCCNc1nc2cc(OC)c(OC)cc2c2nc(-c3cccnc3)nn12,-2.29%
15,C[C@]12C[C@H](O)[C@H]3[C@@H](CCC4=CC(=O)CC[C@@]43C)[C@@H]1CC[C@@H]2C(=O)CO,0.529%
16,CCCCn1c(C)csc1=Nc1cccnc1,-2.02%
17,CCOC(=O)C1(Cc2ccccc2C)CCCN(C(=O)CN2CCCCC2=O)C1 (stereo not shown),14.8%
18,COc1ccccc1CCCNC(=O)C1CCC(=O)N(CCc2cccc(F)c2)C1 (stereo not shown),-19.1%
19,Cc1ccc(F)cc1NC(=O)N1CCN(c2ccnc3cc(Cl)ccc23)CC1,-67%
20,COc1ccc2oc(C(=O)NN3C(C)CCCC3C)c(C)c2c1 (stereo not shown),16.1%
21,O=C(N/N=C/c1cccc2ccccc12)c1cccs1,20.7%
